Measurements published in the supplement of paper PMC3545927.
The other results are listed elsewhere or left out. How many sequences the whole screen found active is unknown.

B1: HC83 (peptide)
chain: CAVVCVSMSYAGNASASA
B2: FS-1779 (peptide)
chain: CARRKRSAGAAGNASASA
B3: FS-1756 (peptide)
chain: CARNHRDAGAAGNASASA
B4: HC2543 (peptide)
chain: CASTPCSAALAGNASASA
B5: FS-2451 (peptide)
chain: CARRKRKGSDAGNASASA
B6: FS-1729 (peptide)
chain: CARKNRPAGAAGNASASA
B7: FS-1994 (peptide)
chain: CARAQRSAGAAGNASASA
B8: FS-2227 (peptide)
chain: CARRGRSGGAAGNASASA
B9: FS-2189 (peptide)
chain: CARTKREAGAAGNASASA
B10: FS-3053 (peptide)
chain: CARRKRHDIAAGNASASA
B11: FS-2371 (peptide)
chain: CARRKRSAALAGNASASA
B12: HC1710 (peptide)
chain: CAMEVCSQHLAGNASASA
B13: HC21 (peptide)
chain: CAMEECAQHLAGNASASA
B14: HC969 (peptide)
chain: CATLHGPTPLAGNASASA
B15: HC1292 (peptide)
chain: CAEDEREISVAGNASASA
B16: FS-2847 (peptide)
chain: CARYARKIEPAGNASASA
B17: FS-1808 (peptide)
chain: CARYARWAGAAGNASASA
B18: FS-3262 (peptide)
chain: CARRKRHISVAGNASASA
B19: FS-1809 (peptide)
chain: CARYHRDAGAAGNASASA
B20: FS-3060 (peptide)
chain: CARRQRRVPGAGNASASA
B21: FS-2594 (peptide)
chain: CARRKRRAPLAGNASASA
B22: HC39 (peptide)
chain: CAMEECQQHLAGNASASA
B23: HC561 (peptide)
chain: CALALPQRAYAGNASASA
B24: HC2162 (peptide)
chain: CAQVVTSTWVAGNASASA
B25: HC2168 (peptide)
chain: CAEWVTSTWVAGNASASA
B26: HC2044 (peptide)
chain: CAVVCCSISYAGNASASA
B27: FS-1828 (peptide)
chain: CARKKRREEKAGNASASA
B28: FS-2562 (peptide)
chain: CARKKRATHSAGNASASA
B29: FS-2270 (peptide)
chain: CARKKRSTKKAGNASASA
B30: FS-2395 (peptide)
chain: CARKKRYDRKAGNASASA
B31: FS-2961 (peptide)
chain: CARKKRADKKAGNASASA
B32: FS-2964 (peptide)
chain: CARKKREKKKAGNASASA
B33: HC1758 (peptide)
chain: CAMEECSQTLAGNASASA
B34: HC787 (peptide)
chain: CAVLNPSVAAAGNASASA
B35: HC1066 (peptide)
chain: CAILGGWVAAAGNASASA
B36: FS-1047 (peptide)
chain: CAPKGRPKRAAGNASASA
B37: HC558 (peptide)
chain: CAPLLLLLLAAGNASASA
B38: FS-847 (peptide)
chain: CAQGTRFKRAAGNASASA
B39: FS-699 (peptide)
chain: CAPLKRFKRAAGNASASA
B40: HC276 (peptide)
chain: CAREGNASRCAGNASASA
B41: FS-1248 (peptide)
chain: CAQLGRPKRCAGNASASA
B42: HC2362 (peptide)
chain: CAEVQCHRPSAGNASASA
B43: HC1202 (peptide)
chain: CAWRVSAEEYAGNASASA

Biological target: furin, P09958
Test: furin cleavage Z-score vs untreated control; higher = more cleavage, active = 3.5 or more, inactive = 1 or less, 8 variable residues between constant flanks
Procedure: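 Multiplexed peptide-cDNA fusion cleavage assay. 8-mer variable peptides flanked by constant Cys-Ala (N-term) and Ala-Gly-Asn-Ala-Ser-Ala-Ser-Ala (C-term) and conjugated to a cDNA oligonucleotide were bead-immobilised via the N-terminus. They were treated with purified furin at a 1:10 enzyme:substrate ratio in 50 mM HEPES pH 7.5, 1 mM CaCl2, 100 mM NaCl for 7.5, 15 or 30 min. Released cDNA was counted by next-generation sequencing, and log counts versus no-furin controls were lowess-adjusted and converted to robust Z-scores.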

Chain of furin, P09958 (P09958 whole entry): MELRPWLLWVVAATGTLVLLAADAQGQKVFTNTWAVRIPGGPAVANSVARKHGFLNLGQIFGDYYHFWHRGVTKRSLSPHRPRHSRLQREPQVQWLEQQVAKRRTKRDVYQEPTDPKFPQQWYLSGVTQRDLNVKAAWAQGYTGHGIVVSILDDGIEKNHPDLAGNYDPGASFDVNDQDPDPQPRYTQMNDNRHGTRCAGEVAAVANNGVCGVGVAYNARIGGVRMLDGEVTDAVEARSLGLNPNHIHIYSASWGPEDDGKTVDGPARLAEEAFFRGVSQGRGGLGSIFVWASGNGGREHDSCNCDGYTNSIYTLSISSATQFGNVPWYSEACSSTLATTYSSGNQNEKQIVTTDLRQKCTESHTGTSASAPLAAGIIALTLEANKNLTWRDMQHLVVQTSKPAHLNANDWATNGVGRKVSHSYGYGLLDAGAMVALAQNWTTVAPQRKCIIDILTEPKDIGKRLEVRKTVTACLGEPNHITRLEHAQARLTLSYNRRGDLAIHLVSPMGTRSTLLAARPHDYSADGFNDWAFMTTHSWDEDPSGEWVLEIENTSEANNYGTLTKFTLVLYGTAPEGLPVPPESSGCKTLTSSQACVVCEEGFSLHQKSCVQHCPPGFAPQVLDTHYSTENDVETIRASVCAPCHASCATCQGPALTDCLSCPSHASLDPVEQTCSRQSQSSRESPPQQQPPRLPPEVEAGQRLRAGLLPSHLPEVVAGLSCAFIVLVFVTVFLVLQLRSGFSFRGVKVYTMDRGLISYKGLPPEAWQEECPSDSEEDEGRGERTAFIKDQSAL

| Sequence | furin cleavage Z-score (7.5 min) | furin cleavage Z-score (15 min) | furin cleavage Z-score (30 min) |
| --- | --- | --- | --- |
| B1 | 0.357 (inactive) | 0.79 (inactive) | -0.758 (inactive) |
| B2 | 11.3 (active) | 10.7 (active) | 8.77 (active) |
| B3 | 1.3 | 0.109 (inactive) | 0.263 (inactive) |
| B4 | -1.2 (inactive) | -0.501 (inactive) | 0.383 (inactive) |
| B5 | 0.854 (inactive) | 2.01 | 1.02 |
| B6 | -0.275 (inactive) | -0.752 (inactive) | -0.0808 (inactive) |
| B7 | 0.322 (inactive) | 0.0646 (inactive) | 1.56 |
| B8 | -0.325 (inactive) | -0.173 (inactive) | -0.877 (inactive) |
| B9 | 10.6 (active) | 10.5 (active) | 7.02 (active) |
| B10 | 9.56 (active) | 8.72 (active) | 8.78 (active) |
| B11 | 10.8 (active) | 11.7 (active) | 9.76 (active) |
| B12 | 0.136 (inactive) | 0.13 (inactive) | -0.0969 (inactive) |
| B13 | -0.625 (inactive) | -0.0837 (inactive) | -0.768 (inactive) |
| B14 | 0.77 (inactive) | 0.336 (inactive) | -0.402 (inactive) |
| B15 | 0.521 (inactive) | -0.358 (inactive) | 1.28 |
| B16 | 0.34 (inactive) | 1.98 | 2.59 |
| B17 | 3.25 | 3.55 (active) | 4.67 (active) |
| B18 | 5.85 (active) | 5.59 (active) | 7.18 (active) |
| B19 | 1.33 | 1.22 | 0.229 (inactive) |
| B20 | 0.752 (inactive) | 1.27 | 2.47 |
| B21 | 4.11 (active) | 6.31 (active) | 6.38 (active) |
| B22 | 1.54 | 0.787 (inactive) | 2.55 |

| Sequence | furin cleavage Z-score (7.5 min) | furin cleavage Z-score (15 min) | furin cleavage Z-score (30 min) |
| --- | --- | --- | --- |
| B23 | 0.0304 (inactive) | 1.97 | 1.07 |
| B24 | 0.38 (inactive) | 0.0342 (inactive) | 0.112 (inactive) |
| B25 | 0.00297 (inactive) | 0.984 (inactive) | 0.871 (inactive) |
| B26 | 0.197 (inactive) | -0.41 (inactive) | -0.348 (inactive) |
| B27 | -0.326 (inactive) | 2.8 | 0.74 (inactive) |
| B28 | 11.5 (active) | 12.2 (active) | 9.97 (active) |
| B29 | 5.56 (active) | 7.13 (active) | 6.85 (active) |
| B30 | 4.56 (active) | 7.7 (active) | 7.88 (active) |
| B31 | 5 (active) | 6.53 (active) | 5.44 (active) |
| B32 | -0.433 (inactive) | -0.316 (inactive) | 0.927 (inactive) |
| B33 | 0.0304 (inactive) | 0.61 (inactive) | 0.799 (inactive) |
| B34 | -0.311 (inactive) | -0.0498 (inactive) | -0.157 (inactive) |
| B35 | -0.934 (inactive) | -0.574 (inactive) | -1.27 (inactive) |
| B36 | 11.3 (active) | 13.3 (active) | 9.54 (active) |
| B37 | -0.475 (inactive) | -2.1 (inactive) | 0.488 (inactive) |
| B38 | 11.1 (active) | 10.3 (active) | 8.39 (active) |
| B39 | 12.2 (active) | 12 (active) | 9.3 (active) |
| B40 | -0.0161 (inactive) | -0.511 (inactive) | -0.0787 (inactive) |
| B41 | 8.77 (active) | 10.3 (active) | 8.22 (active) |
| B42 | 0.385 (inactive) | 1.46 | 0.778 (inactive) |
| B43 | -0.863 (inactive) | -1.63 (inactive) | -0.815 (inactive) |
